MCL1-BIM inh: disrupts human MCL1 binding to BIM-BH3 peptide. Q07820. GST-MCL1 / FITC-Bim-BH3 fluorescence polarization. inhibition, % at 10.9 µM. actives 0.68% (n = 320,000). AID 2057;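 active = inhibition above the mean inhibition of all tested compounds plus 3 SD, set per campaign, cut at about 40% in these data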;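 also: 0% = DMSO wells and 100% = unlabeled Bim-BH3 peptide control; higher means more loss of mP so more displacement of Bim peptide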
Mcl1-Noxa inh: Mcl-1/Noxa interaction inhibition; inhibition, % at 21.7 µM; Q07820; AID 1022; actives 1.5% (n = 220,000); TR-FRET Mcl-1/Noxa peptide binding, 2 h;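 active = compounds that cut the protein-peptide binding signal by more than 50% relative to plate controls in a single-dose test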;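 also: His-tagged Mcl-1 with rhodamine Noxa BH3 peptide and terbium anti-His antibody; 0% = Mcl-1 plus Noxa peptide wells and 100% = peptide-only wells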
Bcl-xL primary: Bcl-xL (human) inhibition | GST-Bcl-xL / FITC-Bim BH3 peptide fluorescence polarization | Q07817 | actives 0.7% (n = 320,000) | inhibition, % at 10.9 µM;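 active = inhibition above the mean of all tested compounds plus 3 SD, cutoff set per campaign, cut at about 30% in these data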;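 also: 0% = DMSO wells and 100% = unlabeled Bim-BH3 peptide competitor; inhibitors lower millipolarization by displacing the labeled peptide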
Bim-Mcl-1: human Bim-Mcl-1 interaction inhibition. AID 1009. inhibition, % at 10 µM. Q07820. actives 0.1% (n = 190,000). Bead-based flow cytometry, Bim peptide-Mcl-1 binding; in the data active = inhibition above about 40%;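 also: 0% = no compound tracer wells and 100% = peptide blocker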
Mcl1-Bid inh: Mcl-1/Bid interaction inhibition | Q07820 | TR-FRET Mcl-1/Bid-Dy647 peptide binding, 1536-well | inhibition, % at 21.7 µM | actives 0.97% (n = 220,000) | AID 1021;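 active = compounds that cut the binding signal by more than half at the single screening dose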;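 also: His-tagged Mcl-1 with europium anti-His antibody binding Bid BH3 peptide; 0% = Mcl-1 plus peptide wells and 100% = peptide-only wells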
GLD-1 TGE inh: GLD-1-TGE RNA interaction inhibition (C. elegans). purified GLD-1 + fluorescein TGE RNA, fluorescence polarization. AID 2280. inhibition, % at 5.96 µM. Q17339. actives 0.44% (n = 320,000);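 active = percent inhibition above a per-plate cutoff, the plate mean of test compounds plus 3 SD, cut at about 30% in these data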;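 also: 0% = DMSO wells with GLD-1 and probe and 100% = wells lacking GLD-1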
Target sequence (Q17339 whole entry, looked up): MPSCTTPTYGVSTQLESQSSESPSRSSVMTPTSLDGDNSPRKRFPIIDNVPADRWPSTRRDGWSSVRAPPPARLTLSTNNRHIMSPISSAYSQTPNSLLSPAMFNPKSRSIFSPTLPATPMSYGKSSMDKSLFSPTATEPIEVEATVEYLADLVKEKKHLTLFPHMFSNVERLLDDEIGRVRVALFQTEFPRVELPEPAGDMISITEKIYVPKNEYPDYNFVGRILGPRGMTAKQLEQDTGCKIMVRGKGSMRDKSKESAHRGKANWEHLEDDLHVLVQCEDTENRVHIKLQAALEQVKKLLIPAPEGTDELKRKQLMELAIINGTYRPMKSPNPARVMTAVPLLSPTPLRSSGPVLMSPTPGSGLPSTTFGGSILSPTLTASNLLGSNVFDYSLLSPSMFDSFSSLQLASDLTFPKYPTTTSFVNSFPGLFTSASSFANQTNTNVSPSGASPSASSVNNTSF
The depositor's hits bear a star; nt = no result given. Shown are actives, neighbours in structure and some others; about 2.3% of the full set was active somewhere.

SMILES	MCL1-BIM inh	Mcl1-Noxa inh	Bcl-xL primary	Bim-Mcl-1	Mcl1-Bid inh	GLD-1 TGE inh
Nc1ccc2nc(CCc3ccccc3)[nH]c2c1	7.3	-13.6	7.0	-3.0	45.6	2.6
Cc1csc(N/N=C/c2ccc(O)c([N+](=O)[O-])c2)n1	27.6	55.2*	19.2	-1.0	-69.7	5.0
CC(C)CC1NC(=O)N(CC(=O)c2ccc3c(c2)OCCO3)C1=O (stereo not drawn)	-0.9	98.4*	3.0	-1.0	-4.5	-2.6
Cc1ccc(N2CCN(C(=O)c3nn(C)c4c3CS(=O)(=O)c3ccccc3-4)CC2)c(C)c1	2.8	nt	1.4	nt	nt	0.2
Cc1csc2c(=O)n(CCO)c(=O)[nH]c12	1.9	7.7	4.2	nt	-5.7	0.6
O=C(CSc1ncnc2ccccc12)Nc1ccc2c(c1)OCCO2	6.8	-7.7	3.9	0.0	-1.5	3.8
CCC(C)[C@H](NC(=O)Nc1ccccc1F)C(=O)O (stereo partly drawn)	7.6	10.7	8.2	nt	85.3*	4.3
COc1cccc(NS(=O)(=O)c2ccc3[nH]cc(C(=O)N(C)Cc4ccco4)c(=O)c3c2)c1	6.8	9.7	9.8	0.0	58.4*	0.6
N#CC1=C(N)C2=C(N3CCCCC3)CCCC2C1(C#N)C#N (stereo not drawn)	34.9	12.8	25.4	1.0	-66.6	18.1
Cc1ccc(-c2ccccc2NC(=O)CCl)o1	1.8	16.2	7.9	-2.0	-50.6	2.1
CCCCNc1cc(Cl)nc(N)n1	28.4	6.3	30.3*	nt	-10.1	11.7
COc1ccc(C(CC(=O)N2CCCCC2)c2c(OC)cc(OC)c3c(-c4ccccc4)cc(=O)oc23)cc1 (stereo not drawn)	31.8	63.4*	10.9	nt	-102.4	4.5
Cc1oc(-c2cccs2)nc1CN1CCC(c2ccccc2)CC1	-5.1	-0.6	1.3	0.0	-15.4	-1.8
CC1CN(C(=O)c2cccc(C(=O)N3CC(C)OC(C)C3)c2)CC(C)O1 (stereo not drawn)	-4.9	12.7	4.7	2.0	97.1*	-1.4
O=C(Nc1ccc(C2=NCCN2)cc1)c1ccc(C(=O)Nc2ccc(C3=NCCN3)cc2)c([N+](=O)[O-])c1	14.1	67.3*	1.8	nt	33.6	8.2
COC(=O)[C@H](CC(C)C)NC(=O)N1CCC(C)CC1	3.9	-2.7	5.9	nt	-6.8	-1.2
c1ccc(CNc2c3ccccc3nc3ccccc23)cc1	2.1	nt	3.2	nt	nt	-3.0
O=C(NCc1ccccc1Br)c1cccc2c1C(=O)c1ccc(N3CCC(Cc4ccccc4)CC3)cc1S2(=O)=O	nt	nt	nt	nt	nt	157.0*
Cc1ccccc1C(=O)N(Cc1cccs1)C1CCS(=O)(=O)C1 (stereo not drawn)	5.6	nt	0.7	nt	nt	3.8
O=C(NC1CCC(O)CC1)c1ccc(-c2ccc([N+](=O)[O-])cc2)o1 (stereo not drawn)	0.3	70.9*	2.2	nt	25.0	4.8
CC(C)Cc1nn2c(N)c(/C=C3\C=Nc4ccccc43)c(=O)nc2s1	8.8	9.8	4.3	0.0	-19.3	-29.4
CCOc1ccc(NC(=O)Nc2ccc(Cc3ccncc3)cc2)cc1	29.4	-1.2	35.8*	nt	0.4	6.2
CC(C)(C)NC(=O)C1CC(=O)N(CCc2ccc(F)cc2)C1 (stereo not drawn)	-4.5	nt	4.3	nt	nt	8.3
O=C1CCC/C(=N\NC(=O)c2ccc(COc3cccc4cccnc34)cc2)C1	11.1	25.0	4.6	-5.0	-23.3	49.3*
COc1ccccc1C(=O)NCC(=O)N/N=C(\C)Cc1ccccc1	0.4	nt	4.1	nt	nt	4.1
SMILES	MCL1-BIM inh	Mcl1-Noxa inh	Bcl-xL primary	Bim-Mcl-1	Mcl1-Bid inh	GLD-1 TGE inh
Cc1ccc(NC(=O)CCc2c(C)nc3ncnn3c2C)cc1	-0.9	6.5	-3.2	0.0	-10.7	5.5
CCOC(=O)c1c(C)oc2c1c(CN1CCN(C(=O)OCC)CC1)c(O)c1ccccc12	22.5	97.6*	14.1	-8.0	61.6*	-1.5
COc1ccccc1C(=O)Nc1ccnn1C1CCN(C(C)CSC)CC1 (stereo not drawn)	45.1*	nt	41.5*	nt	nt	12.7
COc1ccc(NC(C)=O)cc1S(=O)(=O)N(C)Cc1c(C)nn(-c2ccccc2)c1C	11.6	nt	9.8	nt	nt	3.5
Cc1ccc(C(=O)Oc2ccc(C(=O)COC(=O)C3CC(=O)N(Cc4ccco4)C3)cc2)cc1 (stereo not drawn)	11.1	-216.3	-18.9	0.0	57.0*	-7.2
CC(C)OC(=O)CSc1nnc(-c2ccccn2)n1N	-4.5	5.8	-0.1	nt	-20.0	2.1
CC(C)(C)c1csc(NC(=O)Cc2ccc(S(=O)(=O)N3CCOCC3)s2)n1	34.7	nt	32.8*	nt	nt	21.7
Cc1ccc(C)c(C(=O)COC(=O)c2ccc(C)c(S(=O)(=O)N3CCOCC3)c2)c1	-12.8	nt	-7.4	nt	nt	2.8
C=C(C)C(=O)N1CC2(CC(c3cccc(NC(=O)CC)c3)=NO2)C[C@H]1C(N)=O (stereo partly drawn)	11.1	-8.8	6.9	nt	-4.7	8.6
O=C(O)c1ccc(N2C(=O)CCCC2=O)cc1	1.3	59.0*	-1.4	nt	-27.6	-1.4

From PubChem
